We go through 33 molecules from PubChem BioAssay AID2751 (The Scripps Research Institute Molecular Screening Center, 2010).

By inhibition is commonly meant the drop in the measured response relative to a control, in per cent.

Where “and” joins values, the source holds several entries; their conditions need not be identical. Equal values may be shown once. Screen size: about 320,000 compounds; about 2,200 (0.69%) were called active. Rule as the data show it: active = inhibition above about 43%; inactive = the rest. The entries come from a sample that favours actives as a whole. Some compounds were tested as several samples or in several runs, with calls that do not always agree.

For the test, the target named is Prolyl endopeptidase-like (Homo sapiens) (UniProt Q4J6C6). The test can be described thus: human PREPL activity-probe blockers – biochemical, fluorescence polarization, primary screen (AID 2751).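 Also: 0% = enzyme with DMSO and 100% = wells lacking enzyme.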 Particulars: recombinant PREPL, fluorescence polarization activity-based probe; at 5.96 µM; stronger effect = higher value. On the technique in general: Fluorescence polarisation rises when a labelled molecule tumbles more slowly, as on binding a larger partner.
Sequence of Prolyl endopeptidase-like (Homo sapiens) (Q4J6C6 whole entry, looked up): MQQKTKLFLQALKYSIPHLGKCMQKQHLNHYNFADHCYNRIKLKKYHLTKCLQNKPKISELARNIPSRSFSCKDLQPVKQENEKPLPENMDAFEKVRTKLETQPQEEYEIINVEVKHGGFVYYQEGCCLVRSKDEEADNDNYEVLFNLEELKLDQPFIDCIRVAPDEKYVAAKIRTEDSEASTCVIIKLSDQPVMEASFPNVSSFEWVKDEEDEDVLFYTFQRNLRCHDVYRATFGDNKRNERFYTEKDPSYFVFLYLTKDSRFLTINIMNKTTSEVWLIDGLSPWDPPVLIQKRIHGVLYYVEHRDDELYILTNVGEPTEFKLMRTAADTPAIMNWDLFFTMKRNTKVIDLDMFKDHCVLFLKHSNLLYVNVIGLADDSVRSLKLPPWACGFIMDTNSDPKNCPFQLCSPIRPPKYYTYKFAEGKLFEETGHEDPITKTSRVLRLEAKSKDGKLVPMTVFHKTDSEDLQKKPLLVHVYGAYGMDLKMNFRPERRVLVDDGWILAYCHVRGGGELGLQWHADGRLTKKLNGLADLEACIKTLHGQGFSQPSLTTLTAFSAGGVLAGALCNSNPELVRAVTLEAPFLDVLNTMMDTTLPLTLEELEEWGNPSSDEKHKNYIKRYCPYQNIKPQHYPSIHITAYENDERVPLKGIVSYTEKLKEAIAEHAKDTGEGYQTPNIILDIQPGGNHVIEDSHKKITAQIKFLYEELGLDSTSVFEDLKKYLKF
Turning to `O=S(=O)(c1ccccc1)N1CN(Cc2ccc(F)cc2)c2nc3ccccc3nc21`, the inhibition is -7.37% (inactive).

With `COC(=O)COc1ccc(S(=O)(=O)Nc2ccc(NC(C)=O)cc2)cc1`, the inhibition is 3.49% (inactive).

With `O=C(c1ccco1)N1CCN(C(=O)C2CCCN(S(=O)(=O)c3cccc4nsnc34)C2)CC1` (stereo not drawn), the inhibition was -5.71% (inactive).

`C=Cn1cc[n+](CC(=O)c2ccc(OC)c(OC)c2)c1`: the inhibition is 19.9% (inactive).

For `CCC(CO)Oc1cc(NC(=O)c2cccc(F)c2)c2ncn(C(C)C)c2c1` (stereo not drawn), the inhibition is 3.94% (inactive).

Regarding `C#CCOCCOCCOCCNc1nc(N2CCN(C(=O)CCCCCCCCCCNC(=O)Cn3cc(CCCCCN)nn3)CC2)nc(N2CCN(C(=O)CCCCCCCCCCNC(=O)[C@H](CO)n3cc(CCCSC)nn3)CC2)n1`, the inhibition was 75.8% (active).

Consider `N=c1n(Cc2ccc(Cl)cc2)c2ccccc2n1CC(O)c1ccco1` (stereo not drawn), for which the inhibition is 16.6% (inactive).

For the molecule `C=C1C2C[C@H](O)C(C)(C)[C@@]2(O)[C@H](O)C[C@]23C[C@@](C)(O)[C@H](CC[C@H]12)[C@H]3O` (stereo partly drawn), the inhibition is -4.1% (inactive).

Take `CC(C)Cc1nc(N2CCOCC2)c(C#N)c2c1CCC2`: the inhibition is 2.59% (inactive).

For the molecule `NC(=O)COc1ccc(/C=N/NC(=O)C2CCCN2S(=O)(=O)c2ccc(Cl)cc2)cc1` (stereo not drawn), the inhibition is 11% (inactive).

For `COc1ccc(/C=N/N=C/c2c[nH]c(=O)c(C#N)c2Nc2ccccc2)cc1`, the inhibition is 5.21% (inactive).

With `COC(=O)[C@H]1[C@H]2C[C@H]3c4[nH]c5ccccc5c4CCN3C[C@@H]2CC[C@@H]1O`, the inhibition is 16.7% (inactive) and 45.8% (active).

With `O=C1c2ccccc2C(=O)c2c1cccc2N1CCN(C/C=C/c2ccccc2)CC1`, the inhibition was 87.2% (active).

As for `Cc1cc(Nc2ccccc2)n(C(=O)c2ccc(N)cc2)n1`, the inhibition was 32.7% (inactive).

As to `CCn1c(=S)sc2c(=O)n(CC(=O)Nc3ccc(OC)cc3)c(C)nc21`, the inhibition is 7.88% (inactive).

Turning to `CCC(CO)Oc1cc(NC(=O)c2ccc(Cl)cc2)c2ncn(C(C)C)c2c1` (stereo not drawn), the inhibition is 13% (inactive).

For the molecule `CCCC(CCC(=O)OC)(C(=O)OCC)c1csc(N)n1` (stereo not drawn), the inhibition is 2.3% (inactive).

Regarding `O=C(OCc1nc2ccccc2[nH]1)C1CCCCC1`, the inhibition is 10.5% (inactive).

For the molecule `Cc1ccc(Nc2ccccc2N)cc1`, the inhibition is 47.5% (active).

Take `Nc1ccc(Nc2ccccc2)cc1`: the inhibition is 94.7% (active).

On to `CCOc1ccccc1C1CC(c2ccccc2)Nc2nc(N)nn21` (stereo not drawn), for which the inhibition is 5.16% (inactive).

Turning to `CCC(=O)Nc1ccc(C(=O)N2CCN(C(=O)c3ccco3)CC2)cc1`, the inhibition is -4% (inactive).

In the case of `Cc1ccc(/C=N/NC(=O)c2cc3ccccc3cc2O)o1`, the inhibition was 13.4% (inactive).

As for `CN(NS(=O)(=O)c1cccs1)c1ncc(C(F)(F)F)cc1Cl`, the inhibition was -0.65% (inactive).

Take `Cc1ccc(CN(CC(=O)NCC2CCCO2)S(=O)(=O)c2ccc(C)cc2)cc1` (stereo not drawn): the inhibition is -1.14% (inactive).

Turning to `COC(=O)[C@]1(CC(C)C)N[C@H](c2ccc(SC3CCCCC3)cc2)[C@@H]2C(=O)N(C)C(=O)[C@@H]21`, the inhibition was 2.32% (inactive).

For `Cc1ccc(C23CC4CC(CC(C(=O)NCC(=O)O)(C4)C2)C3)cc1`, the inhibition was 5.03% (inactive).

As for `O=C(c1cncc(Br)c1)N1CCN(c2ccc([N+](=O)[O-])cc2)CC1`, the inhibition was 17.6% (inactive).

For the molecule `Oc1c(CN2CCN(c3ccc(F)cc3)CC2)cc(Cl)c2cccnc12`, the inhibition is 53.5% (active).

With `NC[C@H](Cc1ccccc1)NCCc1cc(C(F)(F)F)cc(C(F)(F)F)c1`, the inhibition is -11.6% (inactive).

As to `CC(C)N(Cc1ccccc1)C(=O)COC(=O)c1cnccn1`, the inhibition is -8.35% (inactive).

In the case of `O=S(=O)(O)CCN1CCOCC1`, the inhibition is 25.7% (inactive).

Turning to `CCc1cc(=O)oc2cc(C)cc(OCC(=O)N3CCC[C@@H]3C(=O)O)c12`, the inhibition is -4.62% (inactive).
